# KCNH2 3.1 block = inhibitors of human KCNH2 3.1 potassium channel isoform | U2OS KCNH2 3.1, thallium flux FluxOr; active compounds read low | 340,000 compounds, 0.95% hits | activity change, % (tested at about 1.8 µM);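 active = maximum activity change below -70%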;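 note: thallium influx rate constant from kinetic fluorescence after stimulation buffer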
#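 Virally transduced U2OS (3.1 isoform, 4 h infection in dark at RT) → overnight 37 C → FluxOr + Red40 in HBSS/HEPES, 45 min → stimulation buffer, 2 min kinetic read → rate constant vs DMSO controls.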
# RXFP1 antagonist = blocks the human relaxin receptor RXFP1; Q9HBX9; HEK293-RXFP1, relaxin-stimulated cAMP HTRF, 30 min; active compounds read low; activity change, negative = inhibition, % at 57.5 µM; 350,000 compounds, 0.59% hits;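 active = activity change of -60% or lower, but not beyond a set lower limit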
# pAkt inh = inhibitors of Akt phosphorylation; Neuro2A IGF-stimulated pAkt S473 HTRF, 20 min; active compounds read low; activity change, % for hits at 50 µM; 360,000 compounds, 0.32% hits; AID 651550; in the data active = activity change below about -80%
#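 Neuro2A cells (4,500/well, DMEM with 0.5% FBS) were treated with compound at a single 50 µM final concentration, stimulated with 6 nM IGF for 20 min at 37 °C, and lysed. Phospho-Akt Ser473 was read by HTRF as 665/615 ratio ×10^4.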
# RXFP1 agonist = RXFP1 (human) receptor agonism; 370,000 compounds, 0.3% hits; HEK293T-RXFP1 cAMP TR-FRET, 30 min; response scale: percent of porcine relaxin response, buffer zero; Potency, µM (doses to about 57.5 µM), for inactives: at the top dose activation, usual class: activators; AID 2676; Q9HBX9; active = well fitted activation curve with a large enough effect; note: potency is the fitted concentration of half-maximal effect; nearly all actives have a fitted effect of over 60% in size
#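 HEK293 cells stably expressing RXFP1, treated 30 min at 37C with compounds plus PDE4 inhibitor Ro 20174; cAMP measured by HTRF TR-FRET. Normalized to buffer and 29 nM porcine relaxin; EC50 by Hill fit.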
# hERG WT inh = inhibitors of human wildtype KCNH2 potassium channel. U2OS, BacMam KCNH2, thallium flux FluxOr; active compounds read low. 340,000 compounds, 0.37% hits. activity change, % at 1.84 µM;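 active = maximum activity change below -70%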
# Target sequence (Q12809 whole entry, looked up): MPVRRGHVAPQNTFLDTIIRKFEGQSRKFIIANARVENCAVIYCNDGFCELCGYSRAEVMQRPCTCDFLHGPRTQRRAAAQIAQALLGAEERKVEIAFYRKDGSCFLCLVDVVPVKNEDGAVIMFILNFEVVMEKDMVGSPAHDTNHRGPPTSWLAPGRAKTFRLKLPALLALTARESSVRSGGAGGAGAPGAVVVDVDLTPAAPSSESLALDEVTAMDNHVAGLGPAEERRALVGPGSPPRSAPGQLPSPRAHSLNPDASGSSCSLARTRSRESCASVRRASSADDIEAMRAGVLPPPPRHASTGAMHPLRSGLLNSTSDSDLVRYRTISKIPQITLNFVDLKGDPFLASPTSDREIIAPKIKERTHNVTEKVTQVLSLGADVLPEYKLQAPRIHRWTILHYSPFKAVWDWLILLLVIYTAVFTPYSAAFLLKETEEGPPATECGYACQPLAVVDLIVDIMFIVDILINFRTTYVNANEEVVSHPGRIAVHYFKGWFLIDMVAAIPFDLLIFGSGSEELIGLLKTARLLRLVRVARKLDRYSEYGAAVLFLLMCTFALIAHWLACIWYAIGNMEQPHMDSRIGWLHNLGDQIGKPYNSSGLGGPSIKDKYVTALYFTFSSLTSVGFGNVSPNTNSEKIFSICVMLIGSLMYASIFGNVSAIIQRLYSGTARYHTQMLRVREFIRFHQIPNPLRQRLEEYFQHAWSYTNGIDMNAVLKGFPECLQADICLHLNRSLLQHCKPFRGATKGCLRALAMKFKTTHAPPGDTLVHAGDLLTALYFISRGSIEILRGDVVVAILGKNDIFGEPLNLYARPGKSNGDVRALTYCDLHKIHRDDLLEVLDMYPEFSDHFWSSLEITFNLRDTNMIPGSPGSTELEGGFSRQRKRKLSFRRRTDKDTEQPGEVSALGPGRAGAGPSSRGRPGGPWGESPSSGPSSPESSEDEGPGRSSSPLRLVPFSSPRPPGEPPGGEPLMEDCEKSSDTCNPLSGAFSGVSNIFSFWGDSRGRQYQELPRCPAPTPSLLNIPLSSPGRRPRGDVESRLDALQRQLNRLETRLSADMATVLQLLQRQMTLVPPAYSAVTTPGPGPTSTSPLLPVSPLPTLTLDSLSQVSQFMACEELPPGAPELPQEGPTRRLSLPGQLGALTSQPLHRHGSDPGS
#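 U2OS cells were transduced with wild-type KCNH2 virus (2.03 x 10^8 / mL) for 4 h at room temperature, then cultured overnight at 37 C. Thallium flux was read with FluxOr dye. Rate constants were normalized to DMSO controls.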
# The depositor's hits bear a star; i = inactive; ? = inconclusive; / = no result shown. A selection: hits, their analogues and other compounds. The true share with any hit is near 1.7%. % is set by controls: 0 for no effect and ±100 for the full control effect.
SMILES,KCNH2 3.1 block,RXFP1 antagonist,pAkt inh,RXFP1 agonist,hERG WT inh
CCOC(=O)C(/C=N/c1cc(C)nn1-c1ccccc1)=C(\C)O,5.4,-7.1,-110.1%*,1.9%,-13.4
COCCCn1c(SCC(=O)Nc2sc3c(c2C#N)CCCC3)nnc1-c1ccncc1,-0.2,-3.3,i,1.7%,4.1
CNCC(=O)Nc1ccc(Cl)c(C(F)(F)F)c1,-12.9,-0.8,i,2.6%,3.9
CCOC(=O)Cn1c(=O)c(-c2ccccc2N)nc2ccccc21,-11.8,/,i,-2.9%,-0.3
COc1ccc(CC2(CO)CCN(C/C=C/c3ccccc3OC)CC2)cc1,-109.4*,-2.0,i,1.7%,-90.0*
COc1cccc(NC(=O)c2ccc(S(=O)(=O)N3CCCC3)cc2)c1,-16.0,6.6,i,3.3%,12.6
COc1ccccc1/C=C/CN1CCCC(CO)(CCc2ccccc2)C1 (stereo not drawn),-75.3*,-15.0,i,-3.6%,-25.8
O=C(NC1CCCc2ccccc21)C1CCN(c2nnc(-n3cccc3)s2)CC1 (stereo not drawn),-79.1*,/,i,0.3%,-4.2
OCC1(CCc2ccccc2)CCCN(C/C=C/c2ccccc2)C1 (stereo not drawn),?,-7.0,i,0.6%,-12.4
Cc1[nH]c(=S)c(C#N)c(C)c1CC(=O)c1ccc(Br)cc1,-5.4,-70.2*,i,6.7%,14.3
COCCn1c(-c2ccc(C)cc2)nc2oc3cc(OC)ccc3c(=O)c2c1=O,-7.6,-3.4,i,-1.8%,5.5
CN(C)c1ccc(C(CNC(=O)COc2ccc(Cl)cc2)N2CCCC2)cc1 (stereo not drawn),-24.7,-64.0*,/,0.4%,12.9
CC(C)C[C@H](NC(=O)N1CCn2c1nc1ccccc12)C(=O)NC1CCCCC1,3.0,-66.9*,i,0.6%,5.7
Cn1nc(C(F)(F)F)c(CN2CC(C)(C)C2=O)c1N1CCOCC1,3.0,5.7,i,1.5%,-7.4
O=C(Nc1ccc(C(O)(C(F)(F)F)C(F)(F)F)cc1)c1ccc(Cl)c([N+](=O)[O-])c1,-38.7,-89.5*,i,-2.3%,-4.8
O=C(COC(=O)CCNS(=O)(=O)c1ccccc1F)Nc1nnc(-c2ccccc2)o1,1.9,-7.3,i,-0.3%,4.6
COc1ccc(C(=O)Nc2oc(-c3ccccc3)c(-c3ccccc3)c2C#N)cc1,-70.3*,4.4,i,-0.5%,0.0
O=Cc1c(-c2ccccc2)cc2oc3ccccc3cc1-2,30.4,6.8,i,0.3%,4.0
CCc1ccccc1OCCCOc1ccc(OC)cc1,-99.2*,0.6,i,-1.3%,-1.4
COc1ccc(OC)c(S(=O)(=O)N2CCN(C(=O)c3ccco3)CC2)c1,19.0,3.4,i,0.1%,-9.1
CCCN(CCC)CC(O)CN(c1ccccc1)S(=O)(=O)c1ccc(C)cc1 (stereo not drawn),-80.6*,-7.6,i,-0.3%,-96.3*
Cc1cccc(C)c1NC(=O)CCCSc1nnc(-c2ccco2)o1,2.9,-12.4,-110.9%*,3.2%,4.0
CC(C)CC(=O)N1CCN(Cc2ccc3c(c2)OCO3)CC1,16.3,5.9,i,-0.2%,-132.5*
Cc1ccc(-c2n[nH]c(=S)n2/N=C/c2cccn2C)cc1,2.6,-5.5,i,0.1%,3.8
O=C1NC2(CCCCCC2)C(=O)N1Cc1ccc(F)cc1Cl,-126.8*,-5.3,i,2.8%,-2.9
SMILES,KCNH2 3.1 block,RXFP1 antagonist,pAkt inh,RXFP1 agonist,hERG WT inh
CCCN1C(=O)S/C(=C/c2ccc(N3CCOCC3)o2)C1=O,-3.7,-91.9*,i,-5.0%,15.9
OC(COc1ccccc1Br)CN1CCNCC1 (stereo not drawn),9.9,-1.1,i,-0.7%,-3.5
CN=c1scc(-c2cccs2)n1/N=C/c1ccc(O)c(O)c1O,/,-63.3*,i,0.4%,3.9
COc1ccc2oc(=O)c(C(=O)NCc3ccco3)cc2c1,4.9,-10.5,i,4.1%,-13.9
Cc1cccc(OCC(=O)N(Cc2ccc(C(C)(C)C)cc2)Cc2ccco2)c1,/,-74.8*,/,-1.7%,/
COc1ccc(-c2sc3ccc(OC)cc3c2-c2ccc(OC)c(F)c2)cc1,-3.7,/,i,3.2%,-16.2
O=C1CCSc2ccc(S(=O)(=O)Nc3ccc(Cl)c(C(F)(F)F)c3)cc2N1,/,/,/,2.2%,/
